KCNH2 3.1 inh = qHTS for Inhibitors of KCHN2 3.1: Mutant qHTS; Potassium voltage-gated channel subfamily H member 2, brain isoform KCNH2 3.1 (human); AID 720553, 2013; 340,000 compounds, 0.95% hits; U2OS KCNH2 3.1, thallium flux FluxOr; stronger effect = lower value; activity change, % (tested at about 1.8 µM);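 active means maximum activity change below -70%; inconclusive means maximum activity change from -70% to -50%; inactive means maximum activity change above -50%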;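 further: thallium influx rate constant from kinetic fluorescence after stimulation buffer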
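Measured as rate of thallium-driven FluxOr signal in transduced U2OS cells carrying the 3.1 channel, read kinetically for 2 min upon stimulation; values are rate constants scaled to DMSO control wells.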
hERG WT inh = qHTS for Inhibitors of KCHN2 3.1: Wildtype qHTS; Voltage-gated inwardly rectifying potassium channel KCNH2 (Homo sapiens), Q12809; activity change, % at 1.84 µM; 340,000 compounds, 0.37% hits; U2OS, BacMam KCNH2, thallium flux FluxOr; stronger effect = lower value;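 active means maximum activity change below -70%; inconclusive means maximum activity change between -70% and -50%; inactive means maximum activity change above -50%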
Target sequence (Q12809 whole entry, looked up): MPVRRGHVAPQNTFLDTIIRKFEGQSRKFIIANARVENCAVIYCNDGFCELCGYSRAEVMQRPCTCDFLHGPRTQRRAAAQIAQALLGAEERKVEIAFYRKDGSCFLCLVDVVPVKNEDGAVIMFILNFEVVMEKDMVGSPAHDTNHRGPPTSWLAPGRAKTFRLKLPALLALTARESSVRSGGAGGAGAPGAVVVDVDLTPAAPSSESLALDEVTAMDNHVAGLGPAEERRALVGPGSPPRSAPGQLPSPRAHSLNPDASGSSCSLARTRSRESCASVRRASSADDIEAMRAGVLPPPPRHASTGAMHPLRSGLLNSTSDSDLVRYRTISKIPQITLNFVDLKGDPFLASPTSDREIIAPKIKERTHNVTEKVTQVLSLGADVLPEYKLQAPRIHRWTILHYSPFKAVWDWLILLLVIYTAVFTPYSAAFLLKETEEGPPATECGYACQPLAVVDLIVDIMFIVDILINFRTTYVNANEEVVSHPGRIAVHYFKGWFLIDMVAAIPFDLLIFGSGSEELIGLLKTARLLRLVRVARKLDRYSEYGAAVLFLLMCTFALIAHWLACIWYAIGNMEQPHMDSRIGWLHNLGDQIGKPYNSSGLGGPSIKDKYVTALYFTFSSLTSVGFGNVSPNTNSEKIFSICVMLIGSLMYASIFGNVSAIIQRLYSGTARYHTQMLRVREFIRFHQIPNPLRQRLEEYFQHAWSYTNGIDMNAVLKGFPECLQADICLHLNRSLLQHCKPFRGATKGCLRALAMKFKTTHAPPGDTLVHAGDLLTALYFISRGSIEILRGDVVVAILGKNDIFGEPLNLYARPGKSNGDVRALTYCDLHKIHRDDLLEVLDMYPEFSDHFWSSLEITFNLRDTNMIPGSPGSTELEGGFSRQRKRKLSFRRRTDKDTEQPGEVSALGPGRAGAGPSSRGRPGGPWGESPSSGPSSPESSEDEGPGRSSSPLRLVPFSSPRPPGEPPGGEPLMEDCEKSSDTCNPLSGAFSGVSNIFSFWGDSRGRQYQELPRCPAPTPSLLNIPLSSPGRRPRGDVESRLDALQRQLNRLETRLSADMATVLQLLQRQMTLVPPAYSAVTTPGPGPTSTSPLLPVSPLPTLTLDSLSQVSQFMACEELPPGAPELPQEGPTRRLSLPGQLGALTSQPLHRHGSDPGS
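U2OS cells were transduced with wild-type KCNH2 virus (2.03 x 10^8 / mL) for 4 h at room temperature, then cultured overnight at 37 C. Thallium flux was read with FluxOr dye. Rate constants were normalized to DMSO controls.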
ALOX12 inh = Primary qHTS assay for inhibitors of human arachidonate 12S-lipoxygenase (ALOX12): Round 2. Polyunsaturated fatty acid lipoxygenase ALOX12 (Homo sapiens), P18054. purified 12hLO, xylenol orange hydroperoxide absorbance. Potency, µM (doses to about 108 µM), actives largely listed as inhibitors. 580,000 compounds, 1.1% hits; active means well fitted inhibition curve with a large enough effect; inconclusive means small, poorly fitted or top-dose-only effect, or another doubt; inactive means no such curve, though single readings can be large or run the other way
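Purified human 12hLO (150 nM final) in 25 mM Hepes, 0.01% Triton X-100, pH 7.0 was preincubated 15 min at room temperature with compound. Then 40 uM arachidonic acid was added, 30 min. Hydroperoxide was read by Fe-XO absorbance ratio 573/405 nm.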
ClpP mod = qHTS Assay for Activators of ClpP; 340,000 compounds, 1.9% hits; purified B. subtilis ClpP, FRET peptide cleavage, 20 min; AID 651965, 2013; Potency, µM (doses to about 57.5 µM); active means well fitted falling curve with a large enough effect; inconclusive means small, poorly fitted or top-dose-only effect; inactive means no such curve, though single readings can be large or run the other way; further: the source files actives as falling curves though it sought activators and does not explain the sign; nearly all actives have a fitted effect of over 65% in size
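FRET quenching reversal measured ClpP activation: 10 microg/mL B. subtilis ClpP at pH 8 with the FRET-FV decapeptide, read at 430 nm after 320 nm excitation. The 20-min minus 0-min signal was scaled between DMSO/no-enzyme wells and ADEP (5.8 microM final).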
BCR signal inh = qHTS Assay to Find Inhibitors of Chronic Active B-Cell Receptor Signaling. 340,000 compounds, 0.05% hits. Potency, µM (titrated, usually from 46.1 µM), actives largely listed as inhibitors. ABC-DLBCL IkBa-CBG/CBR reporter, luminescence ratio, 4 h; active means well fitted inhibition curve with a large enough effect in the signal ratio, with a control signal flat, not every such curve was filed as active; inconclusive means small, poorly fitted or top-dose-only effect, or effect the other way, or a change in a side signal; the % refers to the signal ratio
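Doxycycline induced both beetle luciferases in TMD8 lymphoma cells; IKK-driven degradation limits the IkappaBalpha-fused green signal, while red luminescence normalises for cell number and nonspecific effects. Compounds tested up to 46 uM, 4 hrs.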
LDHA inh = qHTS assay for inhibitors of human lactate dehydrogenase; AID 1347041, 2019; 480,000 compounds, 0.15% hits; L-lactate dehydrogenase A chain (Homo sapiens), P00338; purified LDHA, NADH/diaphorase-resazurin fluorescence; stronger effect = lower value; activity change, % (values are at about 110 or 230 µM); in the data active means activity change below about -30%; inconclusive means mostly about -25% to -30%
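Human LDH5 (2 nM) was incubated with 0.06 mM NADH and 0.2 mM pyruvate for 5 min at room temperature in Tris pH 7.4. Remaining NADH was coupled through diaphorase/resazurin, and resorufin fluorescence was read at 0 and 20 min.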
Each line names hits and unclear results; the compound was inactive in the other large screens. The list is not random: actives were taken first. Their share in the collection is about 3%.

Cc1ccccc1CN1CC[C@@H]2OCC(=O)N(Cc3cccc(C(N)=O)c3)[C@H]2CC1	none (no result: KCNH2 3.1 inh, hERG WT inh, ClpP mod, BCR signal inh, LDHA inh)
CCOC(=O)c1cc(C(O)(C(F)(F)F)C(F)(F)F)c(N)o1	none (no result: KCNH2 3.1 inh, hERG WT inh, ClpP mod, BCR signal inh)
O=[N+]([O-])c1ccc(COc2ncnc3ccccc23)cc1	KCNH2 3.1 inh -192, hERG WT inh -163, BCR signal inh inconclusive (no result: ClpP mod)
COc1cc(/C=N/n2c(-c3ccccc3)n[nH]c2=S)cc(OC)c1OC	ALOX12 inh 28µM (no result: ClpP mod)
Cn1c2ccccc2n2c(=O)c(Cl)c(-c3ccccc3)c(C#N)c12	ClpP mod 28µM
COc1ccc(NC(=S)NNc2ccc(S(=O)(=O)Nc3ccccc3C(=O)O)cc2[N+](=O)[O-])cc1	ALOX12 inh 7.9µM
COc1ccc(-n2ncc3c(NCC(C)C)ncnc32)cc1	ALOX12 inh 6.31µM, ClpP mod 31.6µM, BCR signal inh inconclusive
Cc1cc(C)c2cc(C#N)c(N3CCCN(S(=O)(=O)c4ccccc4)CC3)nc2c1	KCNH2 3.1 inh -70 (no result: ALOX12 inh, BCR signal inh)
O=C1/C(=C/c2ccc([N+](=O)[O-])cc2)C=C(c2ccccc2)N1c1ccccc1	none
N#C/C(=C\c1ccc(N2CCOCC2)o1)c1ccccc1	ALOX12 inh 20µM
CCOC(=O)NCc1ccc(Cl)cc1	none (no result: KCNH2 3.1 inh, hERG WT inh, ClpP mod, BCR signal inh)
COc1cc2nc(CSCC(=O)N3CCC(=O)CC3)[nH]c(=O)c2cc1OC	none (no result: KCNH2 3.1 inh, hERG WT inh, ClpP mod, BCR signal inh)
Cc1ccc(-c2noc([C@@H]3C[C@@H](O)CN3Cc3ccccc3O)n2)cc1F	ALOX12 inh 32µM (no result: KCNH2 3.1 inh, hERG WT inh, ClpP mod, BCR signal inh, LDHA inh)
COc1cc(N=Nc2cccc(S(N)(=O)=O)c2)c2ccccc2c1N	ALOX12 inh 6.3µM, BCR signal inh inconclusive (no result: ClpP mod)
CCN1CCN(c2ccc(C(=O)OC)cc2NC(=O)COc2ccc(C(C)(C)C)cc2)CC1	ALOX12 inh inconclusive (no result: KCNH2 3.1 inh, hERG WT inh, ClpP mod, BCR signal inh)
CCOC(=O)c1nn(-c2ccc(Cl)cc2)c2nnc(Cc3ccc(C)cc3)c(=O)n12	KCNH2 3.1 inh -88
c1ccc(OCc2nc(-c3ccccc3)no2)cc1	BCR signal inh inconclusive
COc1cccc(-c2cc(-c3nc(C4CC(=O)N(C5CCCCC5)C4)no3)[nH]n2)c1 (centres undefined)	none (no result: KCNH2 3.1 inh, hERG WT inh, ClpP mod, BCR signal inh, LDHA inh)
CN(C)c1cccc(C(=O)NCC2CCN(c3cc(-c4ccccc4)[nH]n3)CC2)c1	none (no result: KCNH2 3.1 inh, hERG WT inh, ClpP mod, BCR signal inh, LDHA inh)
COc1ccc(/C=N/OC(=O)COc2cc(C)cc(C)c2)cc1COc1ccc(F)cc1	none (no result: KCNH2 3.1 inh, hERG WT inh, ClpP mod, BCR signal inh)
OC1CCN(CC(O)C(F)(F)F)CC1 (centres undefined)	KCNH2 3.1 inh -102
CCn1c2ccccc2c2cc(CNCCc3c[nH]c4ccccc34)ccc21	ALOX12 inh 39.8µM (no result: KCNH2 3.1 inh, hERG WT inh, ClpP mod, BCR signal inh)
Cc1cccc(OCCCc2c(C)n[nH]c2C)c1	KCNH2 3.1 inh -75, BCR signal inh inconclusive
S=C1NC2(CCCCCC2)NN1c1ccccc1	ALOX12 inh 1.41µM (no result: KCNH2 3.1 inh, hERG WT inh, ClpP mod, BCR signal inh, LDHA inh)
C/C=C/c1ccc(OCC(O)CN2CCCCC2CC)c(OC)c1 (centres undefined)	none (no result: ClpP mod)
Cn1cccc1CNC1CCCC1	none
O=C(Cn1nc(-c2cccs2)c2ccccc2c1=O)NCCc1ccccc1	ALOX12 inh inconclusive (no result: KCNH2 3.1 inh, hERG WT inh, ClpP mod, BCR signal inh)
COCCOc1cc(NC(=O)c2sccc2Oc2ccc([N+](=O)[O-])cc2F)c(Cl)cc1Cl	ClpP mod 14µM
